Data as given in PubChem BioAssay AID743269 (The Scripps Research Institute Molecular Screening Center, 2014).
Among all 370,000 compounds or so, about 2,400 (0.65%) were called active.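 The calls were made as follows: active = inhibition above the screen-wide mean plus 3 SD (cut at about 13% in these data); inactive = the rest.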 The sample as a whole holds a higher share of actives than the screen did.

test system: HIV-1 integrase (with human LEDGF/p75); assay: blockers of LEDGF/p75-dependent integrase strand transfer – biochemical, TR-FRET, high throughput, primary screen (AID 743269); conditions: TR-FRET IN-LEDGF/p75 DNA integration, Eu/Cy5; at 3.7 µM; hits give high values;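 also: signal is the Cy5 over europium emission ratio at 671 and 618 nm; 0% = plate median of compound wells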

SMILES | inhibition
O=C(Nc1ccccc1)N1CCN(Cc2nc3ccccc3c(=O)[nH]2)CC1 | -2.46% (inactive)
Cc1ccc(S(=O)(=O)/N=C(/Nc2ccc3[nH]c(=O)[nH]c3c2)c2ccccc2)cc1 | -0.12% (inactive)
Cc1nc2ccccc2n1C(=O)N1CCOCC1 | -1.41% (inactive)
CN(C(N)=NC(=O)/C=C/c1ccccc1)C(C#Cc1ccccc1)Cc1ccccc1 (configuration not stated) | 2.02% (inactive)
Cc1c[nH]c2cccc(-c3ccc(Cl)cc3)c12 | 4.29% (inactive)
O=C(Nc1c(-c2ccccc2)nc2c(Br)cc(Br)cn12)c1ccco1 | 1.6% (inactive)
COc1ccc(C(=O)/C=C/c2ccc(-c3ccccc3)cc2)cc1CSCC(=O)O | 13.5% (active)
COC(=O)[C@]12C[C@H](CC(=O)NCc3ccccc3)C(=O)N(CCc3ccc(OC)c(OC)c3)C1=C[C@H](C(C)(C)C)O[C@@H]2C | -2.49% (inactive)
CCOC(=O)C1CCN(C(=O)C(C)(C)NC(=O)Nc2ccc(F)c(F)c2)CC1 | 3.2% (inactive)
O=C(CSc1nc2c(c(=O)[nH]1)CCCC2)N1CCCCC1 | 3.68% (inactive)
COc1ccccc1C(=O)CSc1nnc(-c2ccccn2)n1-c1ccccc1 | -0.35% (inactive)
CCCOc1ccc(Oc2c(Cl)cnn(Cc3cccc4ccccc34)c2=O)cc1 | -4.41% (inactive)
O=C(Cn1c(=O)n(Cc2ccco2)c(=O)c2ccccc21)NCC1CCCO1 (configuration not stated) | 2.8% (inactive)
O=C1CC(c2ccc3c(c2)OCO3)N=C2N(CC3CC3)C/C(=C/c3ccccc3)N12 (configuration not stated) | -0.65% (inactive)
c1cncc(CNc2ccnc(-c3ccc4c(c3)OCO4)n2)c1 | 2.55% (inactive)
Cc1ccccc1NCC(=O)N/N=C\c1ccc([N+](=O)[O-])s1 | 19.6% (active)
Cc1ccccc1NC(=O)Cn1nnc(-c2ccccc2F)n1 | 3.47% (inactive)
COCc1cc(C)nc2sc3c(=O)n(-c4cccc5ccccc45)nnc3c12 | 18.6% (active)
COc1ccc(C(=O)OCCN(C)C2CN(Cc3cn(Cc4cccc(C)c4)nn3)S(=O)(=O)C2)cc1OC (configuration not stated) | 4.74% (inactive)

SMILES | inhibition
C[C@H]([C@@H](O)[C@@H](O)[C@@H](C)C(C)(C)C)[C@H]1CC[C@H]2C3CC[C@H]4C[C@H](OS(=O)(=O)O)[C@@H](OS(=O)(=O)O)C[C@]4(C)[C@H]3CC[C@]12C (some centres not stated) | 22.1% (active)
C=CCN1C(=O)[C@H](CC(=O)NCCCN2CCCC2=O)[C@@]2(C(=O)OCC)CCCC=C12 | -3.27% (inactive)
O=C(CO/N=C/c1ccccc1O)NNC(=O)c1ccccc1Cl | 3.91% (inactive)
C=CCn1c2ccccc2c2nnc(SC(CC)C(=O)Nc3nc(C)c(C(=O)OCC)s3)nc21 (configuration not stated) | -2.02% (inactive)
COC(=O)C[C@H]1CC[C@H]2[C@H](COc3ccc(NC(=O)C4CC4)cc3C(=O)N2C)O1 | 2.4% (inactive)
Cc1ccc(Cc2cnc(N)s2)o1 | 31.2% (active)
NC1=NN(c2cccc(C(=O)O)c2)C(=O)C1 | 13.8% (active)
CCOC(=O)C1=C(C)c2ccccc2OC1C(=O)OCC (configuration not stated) | 0.5% (inactive)
Cc1cc(C(=O)NN=C/C=C/c2ccco2)n[nH]1 | 15.1% (active)
COc1ccc(S(=O)(=O)/N=C2\C=C(NS(=O)(=O)c3ccccc3)C(=O)c3ccccc32)cc1 | 15.6% (active)
Cc1cc(SCC(=O)NCCN2C(=O)CSC2=O)nc2ccccc12 | 24.8% (active)
O=C(c1c[nH]c2ccccc12)N1CCC(Oc2cccnc2)CC1 | 8.82% (inactive)
CN(C(=O)COC(=O)c1cc(-c2ccco2)nc2ccccc12)C1CCS(=O)(=O)C1 (configuration not stated) | 30.7% (active)
Cc1ccsc1-c1cc(C(=O)O)c2c(ccc3ccccc32)n1 | 0.22% (inactive)
CCn1c2ccccc2c2cc(NC(=O)CSc3nnc(-c4ccccc4)n3-c3ccc(C)cc3)ccc21 | 0.64% (inactive)
CC(=O)Nc1ccc(C(=O)OCC(=O)Nc2ccc([N+](=O)[O-])cc2C(F)(F)F)cc1 | 1.78% (inactive)
COC(=O)c1cccc(Cn2ccc3ccc(-c4ccc5ccn(C(=O)c6ccccc6C)c5c4)cc32)c1 | 1.28% (inactive)
C=CCN1[C@H](CC(C)C)COc2cccc(N3CCCC3)c2S1(=O)=O | -3.3% (inactive)
CC1(C(=O)NS(=O)(=O)c2cccs2)CCN1C(=O)Cc1ccc(-c2ccccc2)cc1 (configuration not stated) | -0.36% (inactive)

SMILES | inhibition
CCOC(=O)[C@]12CCCC=C1N(CCCOC)C(=O)[C@@H]2CC(=O)N1CCOCC1 | 4.81% (inactive)
O=C(Nc1nnc(-c2ccccc2F)s1)c1ccccc1F | 5.09% (inactive)
COc1ccc(-n2c(COc3ccc(C)cc3)nnc2SCC(=O)Nc2ccc(Oc3ccccc3)cc2)cc1 | -0.53% (inactive)
COC(=O)[C@]12C[C@H](CC(=O)NCCc3ccccc3OC)C(=O)N(Cc3ccco3)C1=C[C@H](C(C)C)O[C@@H]2C1CC1 | -0.43% (inactive)
COCCn1nnnc1C(c1ccccc1Cl)N1CCN(c2ccccc2OC)CC1 (configuration not stated) | -2.12% (inactive)
O=C(NCc1cccs1)C1CCN(S(=O)(=O)c2ccccc2[N+](=O)[O-])CC1 | 3.07% (inactive)
Brc1ccc(C2CC(c3ccccc3)=Nc3ccccc3N2)cc1 (configuration not stated) | 5.04% (inactive)
C[C@H]1[C@H](NC(=O)c2cccc(N(C)C)c2)CC[C@@]23CCCN2C(=O)CCC[C@@H]13 | -2.54% (inactive)
CCOC(=O)c1cnc2sccn2c1=O | 2.78% (inactive)
O=C(O)Cn1c(Cc2ccccc2)nc2ccccc21 | -1.98% (inactive)
COc1ccc(OC)c(NC(=O)CSc2nc(-c3ccccc3)cc(=O)[nH]2)c1 | 2.74% (inactive)
CCC(=O)OCCCN1C(=O)CCC12CCC(c1ccccc1)CC2 (configuration not stated) | 2.48% (inactive)
O=C(COC(=O)c1cc(S(=O)(=O)N2CCOCC2)ccc1F)NC1CC1 | 1.33% (inactive)
CCC(CO)Nc1cccc2c1S(=O)(=O)N(Cc1cn(Cc3ccccc3C(F)(F)F)nn1)Cc1ccccc1O2 (configuration not stated) | -2.25% (inactive)
CC(=O)O[C@@]1(C(C)=O)CCC2[C@H]3C=C(C)C4=CC(=O)CC[C@@]4(C)C3CC[C@]21C (some centres not stated) | -5.1% (inactive)
COc1ccnc(NC(=S)N2CCN(c3ncc(C(F)(F)F)cc3Cl)CC2)c1 | 4.7% (inactive)
COC(=O)[C@H](C(C)C)N1CCc2nnn(Cc3ccc(C)cc3)c2-c2ccccc2S1(=O)=O | 0.15% (inactive)
C[C@@H]1CN([C@@H](C)CO)C(=O)c2cccc(NC(=O)Nc3cccc4ccccc34)c2O[C@H]1CN(C)S(=O)(=O)c1ccccc1F | 3.05% (inactive)
CC1(OC(=O)C2CCCC2)C(=O)C=C2C=C(c3ccc(C#N)cc3)OC=C2C1=O (configuration not stated) | 13.4% (active)
